Rpn11 block – Rpn11 (PSMD14) deubiquitinase inhibitors, primary screen, biochemical, fluorescence polarization, uHTS; 26S proteasome non-ATPase regulatory subunit 14 (Homo sapiens), O00487; human 26S proteasome, Ub4-pepOG fluorescence polarization; 20S core pre-blocked with epoxomicin; calls only at 20 µM; 360,000 compounds, 0.59% hits;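 active means inhibition at 20 µM, scaled to each plate's controls, above about 33%, limit read from the data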
Neddylation inh – inhibitors of cullin neddylation, primary screen, biochemical, TR-FRET, uHTS, NAE and Ubc12; NEDD8-conjugating enzyme Ubc12 (Homo sapiens) + NEDD8-activating enzyme E1 regulatory …; inhibition, % at 25 µM; 360,000 compounds, 0.58% hits; in the data active means inhibition above about 36%
PKA-R2B activ – activators of PKA-R2B holoenzyme, primary screen, biochemical, fluorescence polarization, Cy5-IP20, human. PKA-R2B holoenzyme dissociation; R2B truncated from residue 108, S112A mutant; 0% DMSO only, 100% 113 µM cGMP. activation, % at 11.4 µM. 340,000 compounds, 0.079% hits. AID 504700, 2011;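 active means activation above a cutoff set at the mean over all compounds plus 3 SD, cut at about 18% in these data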;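 further: higher means more holoenzyme dissociation and a rise in polarization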
Target sequence (P31323 whole entry, looked up, other chains not shown, the tested form may be a part): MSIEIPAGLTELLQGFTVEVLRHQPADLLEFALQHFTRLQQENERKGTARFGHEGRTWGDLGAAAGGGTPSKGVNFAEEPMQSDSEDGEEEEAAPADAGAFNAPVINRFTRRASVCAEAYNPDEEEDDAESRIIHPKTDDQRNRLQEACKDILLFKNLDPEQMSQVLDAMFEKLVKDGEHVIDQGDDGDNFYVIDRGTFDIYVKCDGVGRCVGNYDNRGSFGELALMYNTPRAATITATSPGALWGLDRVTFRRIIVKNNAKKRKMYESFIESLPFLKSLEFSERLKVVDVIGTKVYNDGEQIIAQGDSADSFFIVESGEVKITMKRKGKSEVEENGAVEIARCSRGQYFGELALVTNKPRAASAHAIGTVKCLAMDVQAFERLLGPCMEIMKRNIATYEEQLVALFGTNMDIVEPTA
PKA-R1A activ – activators of PKA-R1A holoenzyme, primary screen, biochemical, fluorescence polarization, Cy5-IP20, bovine R1A, mouse PKAc; cAMP-dependent protein kinase type I-alpha regulatory subunit (Bos taurus) + …; PKA-R1A dissociation; scaled: DMSO 0%, 113 µM cGMP 100%; activation, % at 11.4 µM; 340,000 compounds, 0.083% hits; AID 504707, 2011;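 active means percent activation above the mean of all tested compounds plus 3 SD, cut at about 19% in these data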;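 further: higher means more PKAc released from R1A so a rise in polarization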
Rpn11 inh conf – Rpn11 (PSMD14) deubiquitinase inhibitors, confirmation, biochemical, fluorescence polarization, single concentration; purified human 26S proteasome, Ub4-pepOG fluorescence polarization; proteasome pretreated with epoxomicin; 1,900 compounds, 29% hits; inhibition, % at 20 µM; shares compounds with Rpn11 block
MMP-2 counter – MMP-2 enzyme inhibition, confirmation, counter-screen for RPN11 inhibitor project, biochemical, fluorescence, single concentration; shares compounds with Rpn11 block; recombinant MMP-2, FRET peptide cleavage fluorescence; inhibition, % at 20 µM; 1,900 compounds, 4% hits; AID 602330, 2012;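 further: human MMP-2 activated beforehand with APMA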
Thrombin FP – bovine thrombin protease inhibition, confirmation, counter-screen for Rpn11 inhibitor project, biochemical, fluorescence polarization, single concentration; bovine thrombin cleavage of Ub4-pepOG; shares compounds with Rpn11 block; inhibition, % at 20 µM; AID 602333, 2012; 1,900 compounds, 13% hits;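 active means mean inhibition at least 40% at 20 µM, or signal 3 deviations below plate average, so some actives read negative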;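 further: plate controls were thrombin with DMSO for no effect and buffer wells lacking thrombin for full effect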
* marks the source's active call; other numbers are inactive results; i = inactive; / = no result given; + = active, no number. Sampled rows, rich in hits. Any-hit rate of the full collection: about 1.3%. Unless noted, no stated cut-off is given here; in the data, active means inhibition above about 40%; inactive means the rest.

SMILES	Rpn11 block	Neddylation inh	PKA-R2B activ	PKA-R1A activ	Rpn11 inh conf	MMP-2 counter	Thrombin FP
O=C(CN(C1CCCCC1)S(=O)(=O)c1ccccc1)N1CCCC1	+	-1.6	1.0	-9.5	-1.5	-3.9	-8.0
COc1ccc(C(CNC(=O)C(CC(C)C)NS(=O)(=O)c2ccc(C)cc2)N2CCOCC2)cc1 (stereo not drawn)	i	-2.1	-6.6	1.3	/	/	/
CN(C)c1ccc(S(=O)(=O)N2CCCCC2)cc1NC(=O)COc1ccccc1F	i	-27.8	-0.7	-3.8	/	/	/
Cc1cccc(NC(=O)c2cc(Cl)ccc2[N+](=O)[O-])c1	+	-19.2	-3.5	-1.1	-7.7	-47.1	-4.0
O=S(=O)(c1cccs1)N1CN(Cc2ccc(F)cc2)c2nc3ccccc3nc21	i	8.4	-4.7	-6.1	/	/	/
CC1(C)CC(=O)C(C=NCC2CCN(C(=O)Cc3ccccc3)CC2)=C(O)C1	+	1.3	11.4	4.6	93.1*	2.9	-8.4
COc1cccc(C(=O)Nc2cccc(-c3ccc4nncn4n3)c2)c1OC	i	-14.6	-10.4	-14.2	/	/	/
CC(C)N(C(=O)N1CCN(c2ccnc3cc(Cl)ccc23)CC1)C(C)C	i	2.3	-3.9	2.4	/	/	/
Nc1c(C(=O)N/N=C/c2ccc(F)cc2)oc2nc(-c3ccccc3)cc(-c3ccco3)c12	+	28.9	-0.8	1.2	94.4*	-18.5	20.4
O=C(CN1CCN(C(=O)c2cccs2)CC1)NC1CCCCC1	+	4.3	13.3	-1.9	-9.1	-33.5	-24.1
O=C(NCc1cccs1)c1cnn2cccnc12	i	35.9	0.9	7.8	/	/	/
O=C(CC1C=Cc2ccccc2N1C(=O)c1ccccc1)c1ccccc1 (stereo not drawn)	i	-3.8	-13.5	-4.2	/	/	/
Cc1ccc(NC(=O)c2cc(Cl)ccc2[N+](=O)[O-])cc1C	i	-16.6	5.7	-3.6	/	/	/
CCn1c(SCC(=O)c2c[nH]c3ccccc23)nnc1-c1cccs1	+	-223.1	-4.9	1.8	78.5*	-31.7	44.1*
Cc1ccc(NC(=O)Cc2nnc(SCC(=O)NC3CCCC3)n2C)cc1C	i	-1.9	-0.5	3.1	/	/	/
Clc1ccc(OCc2nn3c(-c4ccco4)nnc3s2)c(Cl)c1	+	-4.5	-3.9	-1.0	27.4	5.7	6.8
CCC(CC)C(=O)c1c[nH]c(C(=O)NCc2cccs2)c1	+	-1.4	-11.4	-4.4	-16.7	-36.3	-5.7
O=C(O)c1ccc(COc2ccccc2/C=C2/NC(=O)N(c3cccc(Cl)c3)C2=O)cc1	+	11.0	-9.8	2.0	55.6*	19.1	14.7
CCN(CC(=O)Nc1c(F)cccc1F)C(=O)CCc1nc2sc3c(c2c(=O)[nH]1)CCCC3	+	12.1	-6.0	-0.6	64.0*	-3.0	40.9*
O=C(Nc1nc(OCC(F)(F)F)cnc1/C=C\c1ccccc1)c1ccccc1	i	/	/	/	/	/	/
CN(CC(=O)Nc1ccc(F)cc1)C(=O)CCc1nc2sc3c(c2c(=O)[nH]1)CCCC3	+	-235.0	-4.8	0.8	37.7	-31.3	19.0
N#C/C(=C\c1ccc(O)c(O)c1)C(=O)Nc1ccccc1	+	-42.0	1.4	-9.4	90.8*	9.0	27.4
Nc1ncnc(Nc2cccc(F)c2)n1	i	2.2	7.4	7.2	/	/	/
Oc1ccccc1N=Nc1nc(-c2ccccc2)c(-c2ccccc2)[nH]1	+	-67.9	5.1	0.9	22.7	10.4	20.1
O=C1N/C(=C/c2ccc(N3CCOCC3)o2)C(=O)N1c1ccccc1	+	-1.4	-9.9	-1.2	165.9*	19.6	166.2*
